HT1080NT lethal – kills 2HG-producing HT-1080-NT fibrosarcoma cells; HT-1080-NT fibrosarcoma viability, CellTiter-Glo ATP luminescence, 48 h; Potency, µM (highest dose often 46.1 µM), for the others: top-dose activity, negative = less viability, most hits filed as cytotoxic; hit rate 1.6% among 360,000; AID 686970;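 further: NT is the 2HG producing partner of a matched IDH1 knockdown line; 0% = DMSO-treated cells and -100% = media-only wells without cells; nearly all actives have a fitted effect of over 55% in size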
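Viability by CellTiter-Glo luminescence after 48 h compound exposure at 37C of HT-1080-NT cells (750/well, RPMI, 5% FBS). % activity scaled between DMSO wells and medium-only wells, then curve-fitted and categorized by curve class.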
DT40 TDP1 no CPT – qHTS for Inhibitors of human tyrosyl-DNA phosphodiesterase 1 (TDP1): qHTS in cells in absence of CPT | DT40 Tdp1-/- hTDP1 cells, no CPT, ATP luminescence, 48 h | hit rate 15% among 420,000 | AID 686978, 2013 | Potency, µM (doses to about 46.2 µM), for inactives: at the highest dose activity change, negative = growth inhibition, actives largely listed as inhibitors; further: on the % scale 0 is the no-effect control and ±100 the full control effect; nearly all actives have a fitted effect of over 55% in size
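Seeded 400 DT40-hTDP1 cells/well (vehicle DMSO, no 20 nM CPT); pinned compounds; ≥48 hr at 37 °C; CellTiter-Glo luminescence as viability measure.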
HepG2 tox – kills HepG2 cells in TGF-b inhibitor counter-screen; HepG2 CAGA-GFP viability, ATP luminescence, 18 h; Potency, µM (top dose mostly 46.1 µM), without a hit: at the highest dose activity change, negative = cytotoxicity, usual class: cytotoxic; hit rate 0.76% among 410,000
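HepG2 CAGA-GFP cells (1000/well, DMEM with 1% FBS) received compound, then TGF-beta at 500 pg/mL final, and were incubated 18 hours at 37 degrees C. Viability was read by CellTiter-Glo luminescence. Media-only wells were set as complete cell-killing and DMSO as no toxicity.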
TGFb SMAD3 inh – blocks TGF-b signaling. Potency, µM (highest dose often 46.1 µM), inactives show top-dose activity, negative = inhibition, hits mostly inhibitors. HepG2 CAGA-GFP TGF-b/SMAD3 reporter, GFP fluorescence, 18 h; TGF-beta stimulated, 500 pg/mL final. hit rate 1.2% among 410,000. AID 588855; further: on the % scale 0 is the no-effect control and ±100 the full control effect; nearly all actives have a fitted effect of over 65% in size
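Smad-responsive CAGA-GFP expression was quantified in HEPG2 cells exposed to compounds and 500 pg/mL final TGF-beta for 18 h at 37 degrees C; unstimulated wells defined full inhibition.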
TDP1 cell CPT – DT40-hTDP1 cell growth loss with CPT; chicken DT40 Tdp1-/-;hTDP1 cells + 20 nM CPT, ATP luminescence, 48 h; Potency, µM (series often up to 46.2 µM), for the others: top-dose activity change, negative = growth inhibition, most hits filed as inhibitors; hit rate 12% among 420,000; further: on the % scale 0 is the no-effect control and ±100 the full control effect; nearly all actives have a fitted effect of over 55% in size
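Chicken DT40 Tdp1-/- cells stably complemented with human TDP1 were seeded at 400 cells/well in medium containing 20 nM camptothecin, exposed to pin-transferred compounds, and grown at 37 °C for at least 48 hr. Viability was read as ATP luminescence.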
HT1080 IDH1KD tx – kills HT-1080 cells with IDH1 knockdown; hit rate 2% among 360,000; Potency, µM (top dose mostly 46.1 µM), inactives show top-dose activity, negative = toxicity, actives largely listed as cytotoxic; HT-1080 IDH1 knockdown viability, ATP luminescence, 48 h;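 further: 0% = DMSO wells and -100% = cell-free medium wells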
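After a 2 h attachment period, IDH1KD HT-1080 cells took pin-transferred compound for 48 h at 37 °C; ATP-based luminescence after 10 min room-temperature reagent incubation reported viability.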
* = called active by the depositor; u = inconclusive; x = no result shown; [ ] = another dose, or the depositor's remark. This is a sample that favours compounds with a hit; in the whole collection about 17% have one here. The call rests on the fitted dose curve; in most records, active means well fitted curve in the direction sought with a large enough effect; inconclusive means small, poorly fitted or top-dose-only effect, or another doubt; inactive means no such curve, though single readings can be large; an effect the other way counts as inactive or inconclusive. Potency means the concentration at half of the fitted maximal effect.

SMILES | HT1080NT lethal | DT40 TDP1 no CPT | HepG2 tox | TGFb SMAD3 inh | TDP1 cell CPT | HT1080 IDH1KD tx
CCc1ccc(C2=CC(c3cccc(C)c3)n3c(nc4ccccc43)N2)cc1 (stereo unspecified) | x | 2.6µM* | -24% | u | u | x
Cc1ccc(-c2c(C(=O)NCc3ccccc3)oc(=O)c3ccccc23)cc1 | 2% | u | 4% | -2% | u | 2%
O=C(NCCCc1ccccc1)c1cc(COc2ccc(F)cc2Cl)on1 | -3% | u | -11% | -17% | 21µM* | -7%
CC(C)CCNC(=O)c1ccc(-n2cnc3cccnc32)cc1 | 13% | -23% | 6% | 27% | u | 0%
CCc1nc2sccc2c(=O)[nH]1 | 20% | -2% | -4% | -2% | -25% | 27%
COc1ccc(/C=N/NC(=O)c2cccnc2)cc1CN1CCc2cc(OC)c(OC)cc2C1C (stereo unspecified) | -13% | -19% | -2% | u | -2% | -12%
CCOC(=O)c1cc(NC(=O)c2ccc(C)cc2)c(=O)n2c1oc1ccccc12 | x | -6% | 4% | 5% | -16% | x
COc1cccc2c1cc1c(=O)n(CC(=O)NCCCN3CCCCC3)nc(C)n12 | 1% | -4% | -3% | -6% | 15% | 0%
Cc1ccc(C(C)NC(=S)NCc2ccc(F)cc2)cc1C (stereo unspecified) | 6% | u | -63% | u | u | 1%
C=CCn1c(=O)c2ccccc2n2c(SCC(=O)Nc3sc(C(=O)N(CC)CC)c(C)c3C(=O)OCC)nnc12 | -11% | 15µM* | -16% | u | 23µM* | -16%
Cc1nn(C)c(C(=O)N/N=C/c2cc3c(cc2Br)OCO3)c1Br | -1% | 18µM* | 2% | -7% | u | -11%
CN1CCN(c2nc(-c3ccccc3C(F)(F)F)nc3ccccc23)CC1 | x | -1% | x | x | -5% | x
COc1ccc(C(=O)Nc2ccc(NC(=O)c3cccs3)cc2)cc1Cl | -1% | 18µM* | 2% | 0% | 15µM* | -1%
OC(c1ccccc1)(c1ccccc1)C1CCN(CCCOc2ccc(F)cc2)CC1 | 21µM* | u | x | x | u | 23µM*
Nc1ccnn1Cc1cccnc1 | 6% | 4% | -8% | 4% | -7% | 2%
Cn1ccc2c(OCC(=O)NCc3ccccc3Cl)cccc2c1=O | x | 18µM* | -16% | 13% | u | x
CC(C)CN(C(=O)c1cccc(S(=O)(=O)N2CCN(C)CC2)c1)C1CCS(=O)(=O)C1 (stereo unspecified) | 1% | 7% | 8% | 10% | 8% | 6%
CC1Nc2ncnc(N3CCc4ccccc4C3)c2N(Cc2ccc(Br)cc2)C1=O (stereo unspecified) | u | 23µM* | -24% | u | 16µM* | u
COc1cccc(CNc2ncnc3cc(OC)c(OC)cc23)c1 | -15% | u | -2% | 7% | u | -1%
Cc1cccc[n+]1CC(=O)c1ccc(NC(=O)c2ccccc2)cc1 | 4% | u | -1% | 11% | u | -6%
CCC(Sc1nncn1C)C(=O)Nc1nnc(-c2ccccc2Cl)s1 (stereo unspecified) | 20% | 10% | -2% | -3% | -29% | 6%
O=C(CCl)N1N=C(c2cccs2)CC1c1ccco1 (stereo unspecified) | 5.2µM* | 2.9µM* | -89% | 11µM* | 2.9µM* | 4.1µM*
CCOC(=O)c1c(NC(=O)c2ccnn2C)sc(C)c1C | 22% | -19% | 3% | 9% | 7% | 23%
O=C(COc1ccccc1)N(Cc1cccnc1)c1nc2c(F)cc(F)cc2s1 | x | u | -19% | 0% | -26% | x
CCN(CC)S(=O)(=O)c1ccc(C(=O)NCCSc2c[nH]c3ccccc23)cc1 | -27% | u | -28% | -4% | 21µM* | -2%
SMILES | HT1080NT lethal | DT40 TDP1 no CPT | HepG2 tox | TGFb SMAD3 inh | TDP1 cell CPT | HT1080 IDH1KD tx
CCN(c1ccc2c(c1)OCO2)S(=O)(=O)c1cc(Br)cc2c1N(C(C)=O)CC2 | -19% | u | -38% | -3% | u | u
O=S(=O)(Nc1ccc(OC(F)(F)F)cc1)c1ccc(N2CCCCS2(=O)=O)cc1 | x | 21µM* | -3% | u | 21µM* | x
CCCCNC(=O)C1C(c2ccccc2)=Nc2ccccc2N1C(=O)c1ccc(C(F)(F)F)cc1 (stereo unspecified) | u | 15µM* | x | x | u | u
O=C(Cc1ccc(Cl)cc1)NCCc1csc2nc(-c3ccccc3F)nn12 | x | -13% | -9% | -14% | -25% | x
Cc1cccc(-c2nnc(NC(=O)c3ccco3)s2)c1 | 6% | 0% | 9% | 0% | -10% | 1%
COCCN(C(=O)CSc1nnc(-c2cccc(F)c2)n1N)c1c(N)n(Cc2ccccc2)c(=O)[nH]c1=O | 8% | 1% | -2% | 12% | 10% | 11%
CCCCc1ccc(NC(=O)COc2cccc3c(=O)n(C)ccc23)cc1 | x | 18µM* | -51% | 8.9µM* | 13µM* | x
O=S(=O)(c1ccccc1)N1CCN(c2cccc(Cl)c2)CC1 | -3% | -17% | -7% | 11% | -6% | 5%
C=CC1C(N2CCOCC2)C(C)(C)S1(=O)=O (stereo unspecified) | 16% | u | -22% | -27% | 23µM* | 14%
COc1ccc(C(=O)NCC2Cc3cccc(-c4ccc(S(C)(=O)=O)cc4)c3O2)c(OC)n1 (stereo unspecified) | x | -9% | x | x | 10%[9.04 µM] | x
O=C(Nc1cccc2ccccc12)N1CC=C(c2ccccc2)CC1 | -1% | u | -2% | 8% | u | u
CNc1cc(-c2ccc(CC#N)cc2)ncn1 | -3% | -8% | -1% | -5% | -2% | -20%
Cc1ccc2c(c1)N(C(=O)CSc1nncn1C)C(C)(C)c1ssc(=S)c1-2 | -23% | u | 0% | 10% | 26µM* | -26%
CN(C)c1ccnc2sc3c(SCc4ccc(Cl)cc4)ncnc3c12 | 17% | 13µM* | 3% | 0% | 16µM* | 19%
CCCCC(=O)N(Cc1ccc(-c2ccccc2-c2nn[nH]n2)cc1)[C@@H](C(=O)O)C(C)C | x | -21% | x | x | -18% | x
